The values that follow come from PubChem BioAssay.

Activity calls are given as the source filed them. Unless noted, the rule behind the calls is not given here.

Experiment [1] is described as follows: resazurin metabolic signal in HepG2 cells – cell-based, resazurin fluorescence, 24 h, PK04 Diversity Set, profiling panel (AID 1172). Note: test concentration not given here. The settings on record: HepG2 viability, higher = more signal. Background: Alamar Blue is a resazurin reagent that responds to reducing activity.
Experiment [2] in a line: budding yeast growth changes without added modifier – OD600, strain BY4716, 24 h, basal condition, primary screen (AID 1173). The settings on record: S. cerevisiae BY4716 growth, OD600, 24 h; higher = more signal, called active from +8 up or from −8 down.
Experiment [3] in a line: viability profiling in MM1S myeloma cells – cell-based, resazurin fluorescence, basal, 24 h, PK04 Diversity Set, profiling panel (AID 1174). Note: test concentration not given here. The settings on record: higher = more signal, called active from +8 up or from −8 down.
The target of experiment [4] is Dihydroorotate dehydrogenase (quinone), mitochondrial (Plasmodium falciparum (isolate 3D7)) (UniProt Q08210). Briefly: inhibition of P. falciparum DHODH – biochemical, C-terminal His tag, absorbance 600 nm, primary screen (AID 1175).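 Note: recombinant parasite enzyme with a five histidine tag at its C terminus; test concentration not given here.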 The settings on record: PfDHODH enzyme, DCIP absorbance 600 nm; higher = more signal, called active from +8 up or from −8 down.
Experiment [5] can be described thus: inhibition of PAO1 biofilm formation – strain PAO1, LB-PBS medium, absorbance 600 nm, primary screen (AID 1176). Note: test concentration not given here. The settings on record: P. aeruginosa PAO1 growth/biofilm, A600, 12 h; higher = more signal.
Experiment [6] can be described thus: growth modulation of vineyard yeast isolate – strain RM11-1a, OD600, basal, 24 h, primary screen (AID 1177).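 Note: cultures grown under basal conditions with no added stressor; test concentration not given here.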 The settings on record: S. cerevisiae RM11-1a growth, OD600, 24 h; higher = more signal, called active from +8 up or from −8 down.
The nature of experiment [7]: growth of efflux-deficient E. coli DRC39 – strain DRC39, OD650, 24 h, E. coli filamentation inducers, primary screen (AID 1178).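 Note: growth measured as culture turbidity by optical density at 650 nm; test concentration not given here.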 The settings on record: E. coli DRC39 acrAB, higher = more signal, called active from +8 up or from −8 down.
Experiment [8] in a line: growth of efflux-deficient E. coli DRC39 – strain DRC39, OD650, 48 h, E. coli filamentation inducers, primary screen (AID 1179).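 Note: screen aims at cell division blockers that make cells filament.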 The settings on record: E. coli DRC39 delta-acrAB growth, higher = more signal, called active from +8 up or from −8 down.
Experiment [9] in a line: viability profiling in RPMI8226 myeloma cells – cell-based, resazurin fluorescence, basal, 24 h, PK04 Diversity Set, profiling panel (AID 1180).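 Note: RPMI8826 multiple myeloma cell line at 5000 cells per well; test concentration not given here.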 The settings on record: higher = more signal.
Experiment [10] concerns the target E3 ubiquitin-protein ligase XIAP (Homo sapiens) (UniProt P98170). Briefly: small molecules binding XIAP protein – biophysical, small-molecule microarray, fluorescence 635 nm, primary screen (AID 1181).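 Note: score merges 667 nm emission and signal to noise over triplicate slides.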 The settings on record: higher = more signal.

Chain of Dihydroorotate dehydrogenase (quinone), mitochondrial (Plasmodium falciparum (isolate 3D7)) (Q08210 whole entry, looked up): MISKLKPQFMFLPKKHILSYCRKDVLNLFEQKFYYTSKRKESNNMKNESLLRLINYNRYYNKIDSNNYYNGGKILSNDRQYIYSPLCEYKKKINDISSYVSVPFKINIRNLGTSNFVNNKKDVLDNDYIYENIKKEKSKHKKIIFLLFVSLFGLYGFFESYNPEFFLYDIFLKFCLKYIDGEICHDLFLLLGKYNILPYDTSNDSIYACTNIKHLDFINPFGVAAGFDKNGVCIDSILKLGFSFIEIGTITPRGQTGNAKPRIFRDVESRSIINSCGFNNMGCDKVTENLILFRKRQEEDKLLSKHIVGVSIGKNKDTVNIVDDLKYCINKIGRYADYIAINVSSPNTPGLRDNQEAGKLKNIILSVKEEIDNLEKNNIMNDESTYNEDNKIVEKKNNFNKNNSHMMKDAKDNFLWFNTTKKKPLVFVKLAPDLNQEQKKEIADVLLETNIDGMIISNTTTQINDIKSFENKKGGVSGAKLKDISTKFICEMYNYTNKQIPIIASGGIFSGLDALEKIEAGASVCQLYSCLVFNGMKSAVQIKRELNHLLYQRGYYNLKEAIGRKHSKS
Chain of E3 ubiquitin-protein ligase XIAP (Homo sapiens) (P98170 whole entry, looked up): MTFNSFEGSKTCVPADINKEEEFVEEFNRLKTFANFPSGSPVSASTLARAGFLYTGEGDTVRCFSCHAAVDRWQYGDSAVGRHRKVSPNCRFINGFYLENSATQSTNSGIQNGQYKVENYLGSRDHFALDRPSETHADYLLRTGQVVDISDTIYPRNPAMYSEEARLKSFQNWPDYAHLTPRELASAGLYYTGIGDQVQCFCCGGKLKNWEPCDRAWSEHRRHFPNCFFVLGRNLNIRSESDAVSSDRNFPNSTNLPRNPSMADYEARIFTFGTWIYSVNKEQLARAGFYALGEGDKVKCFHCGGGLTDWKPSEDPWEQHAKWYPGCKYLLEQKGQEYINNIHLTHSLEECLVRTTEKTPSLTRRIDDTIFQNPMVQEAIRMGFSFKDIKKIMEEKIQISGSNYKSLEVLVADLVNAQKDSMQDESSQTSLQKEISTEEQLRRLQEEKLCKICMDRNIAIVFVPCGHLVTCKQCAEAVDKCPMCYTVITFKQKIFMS

In the case of `CN(C)CCCC[C@@H]1NC(=O)[C@H]2C[C@@H](C(=O)O)[C@@H](c3cccc(OCCO)c3)N2C1=O`, the z-score was 0.629 in [1]; -1.12 (inactive) in experiment [2]; 0.499 (inactive) in [3]; -0.0185 (inactive) in [5]; -0.452 (inactive) in [6]; -0.0925 (inactive) in [7]. Further, the z-score in experiment [8] is -0.151 (inactive); in experiment [9], 0.546. For the same compound, the composite z-score is -0.614 (inactive) in experiment [4] and 0.332 in experiment [10].

As for `CN(C)CCCC[C@@H]1NC(=O)[C@@H]2C[C@H](C(=O)NCc3ccc(F)cc3)[C@H](c3ccc(O)cc3)N2C1=O`, the z-score in experiment [1] was -0.188; in experiment [2], 0.444 (inactive); in experiment [3] it was -0.0976 (inactive); in experiment [5], 0.559 (inactive); in [6] it was -0.605 (inactive); in [7], 0.012 (inactive). In addition, the z-score was 0.0344 (inactive) in [8] and -0.0587 in experiment [9]. The values for the composite z-score in experiment [4] and in [10] were -1.14 (inactive) and -0.0448, respectively.

For the compound `COCCOC(=O)N1C(=O)[C@@]2(c3cc(C#Cc4ccc(OC)cc4)ccc31)[C@H](c1ccc(OCCO)cc1)N1[C@H](c3ccccc3)[C@H](c3ccccc3)OC(=O)[C@H]1[C@@H]2C(=O)N1CCCCCCC1`, the z-score was -0.266 in experiment [1]; 0.376 (inactive) in experiment [2]; 0.699 (inactive) in experiment [3]; 2.17 (inactive) in experiment [5]; 0.277 (inactive) in experiment [6]; 0.0117 (inactive) in experiment [7]. Moreover, the figures for the z-score in experiment [8] and in [9] were 1.19 (inactive) and 0.746, respectively. In addition, the composite z-score in experiment [4] is -1.31 (inactive); in experiment [10], 0.0162.

For the compound `COc1ccc([Si](C)(C)[C@H]2[C@H](CC(=O)N3Cc4ccccc4C[C@H]3CO)O[C@@]3(C(=O)N(Cc4cccc(N5C(=O)c6cccc7cccc5c67)c4)c4ccccc43)[C@@H]2C)cc1`, the z-score in [1] is -0.539; in [2], -0.563 (inactive); in experiment [3], -2.76 (inactive); in experiment [5], 1.49 (inactive); in experiment [6], 1.95 (inactive); in experiment [7], 0.643 (inactive). The figures for the z-score in experiment [8] and in experiment [9] were 0.209 (inactive) and -2, respectively. The composite z-score in [4] was -1.88 (inactive); in experiment [10] it was 0.0153.

Regarding `COC(=O)[C@@]1(Cc2ccc(OC)cc2)[C@@H]2[C@@H](CC(=O)[C@H]2CC(=O)C(=O)N2CCCC2)CN1C(=O)c1ccccc1`, the z-score was -0.437 in experiment [1]; 0.442 (inactive) in experiment [2]; -0.526 (inactive) in experiment [3]; 0.274 (inactive) in experiment [5]; -0.148 (inactive) in [6]; -0.415 (inactive) in [7]. Further, the figures for the z-score in experiment [8] and in experiment [9] were -0.394 (inactive) and -1.57, respectively. Moreover, the composite z-score was -0.448 (inactive) in experiment [4] and -0.01 in experiment [10].

As to `COCCCN1C(=O)[C@@]2(Cc3ccccc31)c1ccccc1C(=O)N(Cc1ccccc1OC)[C@H]2c1ccc(CO)cc1`, the z-score in [1] was -0.525; in experiment [2], -0.0955 (inactive); in experiment [3], -0.309 (inactive); in [5], 0.292 (inactive); in [6], -0.724 (inactive); in experiment [7], 0.487 (inactive). Also, the z-score in [8] was -0.128 (inactive); in experiment [9] it was -0.0935. In addition, the results for the composite z-score in experiment [4] and in experiment [10] were -3.75 (inactive) and -0.0622, respectively.

Take `COc1ccc(CCNC(=O)[C@@]2(Sc3ccc(C)cc3)CC(=O)N(C(C)C)[C@@H]2c2ccc(CO)cc2)cc1`: the z-score in experiment [1] was -0.335; in experiment [2] it was 0.748 (inactive); in experiment [3], -0.416 (inactive); in experiment [5] it was 0.745 (inactive); in experiment [6], 1.06 (inactive); in experiment [7], -0.252 (inactive). The results for the z-score in experiment [8] and in experiment [9] were -0.602 (inactive) and -0.218, respectively. The composite z-score in [4] was 0.557 (inactive); in experiment [10] it was 0.0132.

Regarding `CN(C)CCCNC(=O)[C@@H]1c2ccccc2C(=O)N(C2Cc3ccccc3C2)[C@H]1c1ccc(CO)cc1`, the z-score in experiment [1] was -0.785; in experiment [2], -0.944 (inactive); in [3] it was 0.0257 (inactive); in experiment [5], 0.444 (inactive); in [6], -0.632 (inactive); in experiment [7], 0.615 (inactive). Also, the z-score in experiment [8] is 0.597 (inactive); in experiment [9], 0.461. For the same compound, the composite z-score in experiment [4] is -0.487 (inactive); in [10], 0.0345.

With `CC(C)CNC(=O)[C@@H]1c2ccccc2C(=O)N(C(C)C)[C@H]1c1ccc(CO)cc1`, the z-score in [1] was 0.0161; in experiment [2], 0.294 (inactive); in experiment [3], 0.334 (inactive); in experiment [5], 0.348 (inactive); in [6], -1.19 (inactive); in [7], 0.855 (inactive). Also, the values for the z-score in [8] and in experiment [9] were 1.76 (inactive) and 0.609, respectively. The composite z-score is -1.57 (inactive) in experiment [4] and -0.0434 in experiment [10].

As to `NC(=O)N1C(=O)C2C(C1=O)C1C=C(CCCO)C2C(c2ccc(CN3CCCC3)cc2)N1Cc1cccc(OC(F)(F)F)c1` (stereo not given), the z-score was -0.708 in experiment [1]; -0.491 (inactive) in experiment [2]; -0.504 (inactive) in [3]; -0.66 (inactive) in experiment [5]; -0.219 (inactive) in experiment [6]; -0.385 (inactive) in experiment [7]. Besides, the values for the z-score in experiment [8] and in [9] were -0.579 (inactive) and -0.884, respectively. The composite z-score is -4.9 (inactive) in experiment [4] and 0.101 in [10].

With `COCCOC(=O)N1C(=O)[C@@]2(c3cc(C#Cc4ccc(OC)cc4)ccc31)[C@H](C(=O)Nc1nc3ccccc3s1)[C@H]1C(=O)O[C@H](c3ccccc3)[C@H](c3ccccc3)N1[C@@H]2c1ccccc1OCCO`, the z-score in experiment [1] was 1.17; in experiment [2] it was 0.86 (inactive); in experiment [3], 1.34 (inactive); in experiment [5], 1.89 (inactive); in experiment [6], 0.972 (inactive); in experiment [7], 0.285 (inactive). For the same compound, the z-score is 0.376 (inactive) in experiment [8] and 1.85 in [9]. Also, the results for the composite z-score in experiment [4] and in [10] were -0.882 (inactive) and -0.221, respectively.
